Data on 29 compounds can be found in PubChem BioAssay (NCATS).

Results filed as inconclusive are left out. Active and inactive are the calls of the source. Calls come from the whole dose curve; as a rule, active = well fitted cell-killing curve with a large enough effect; inconclusive = small, poorly fitted or top-dose-only effect; inactive = flat fitted curve, though single readings scatter.

The test in a line: Identifying Small Molecule Inhibitors of Pancreatic Cancer Stem Cells (A278, Adherent) (AID 1259361).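 Note: viability read after 48 h compound exposure; nearly all actives have a fitted effect of over 35% in size.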 The conditions noted are these: series mostly up to 46.1 µM. The text has this:
Progenitor-like cancer cells, often referred to as cancer stem cells (CSC), are believed to be the drivers of therapeutic resistance and rapid recurrence. CSCs are postulated to reside in specific niches characterized by low oxygen tension, limited nutrient supply, and high redox load. Selectively targeting CSC, alone or in combination with cytotoxic agents, as a means to produce durable remissions is an appealing concept. Modeling these cells in in vitro setting is an important step in finding new therapies and/or targets. Multiple reports highlight that forcing cells in culture into 3-dimensionaly architectures (spheroids) re-establishes key progenitor-like transcriptional signatures. Pancreatic cancer is among the diseases with the most dismal outlook which is driven, largely, by recurance following front-line therapies. […] In hopes of deriving new insight into the targeting of these pancreatic CSCs we examined three established pancreatic cancer cell lines in cytotoxicity assays versus a collection of approved and investigational drugs. Importantly, we screened these lines as traditional monolayer (2D) and spheroid (3D) formats to gain an appreciation of agents with differential activity.
Multicellular tumor spheroids from Panc1, MiaPaCa-2, and the primary low-passage tissue culture line SB.06 were seeded in stem cell media (SCM) in nonadherent 6-well plates coated with hydrogel (Corning Life Sciences, Chelmsford, Mass) and pancreatic spheres generated for 14 days before screening. Cells were seeded into 1536-well solid-bottom white tissue culture treated Greiner Bio One Plates (789173-F) using a MultiDrop Combi (Thermofisher Scientific) dispenser and a small sterile cassette. One column was media alone to be used as a :"no cells" control. The plates were then covered with sterilized stainless steel gasketed lids from Kalypsys. After allowing cells to attach for 4 hours, 23 nL of test compound or control (negative control DMSO and positive control 9.2 uM Bortezomib-final) were added from a 1536-well polypropylene compound source plate to each well using a 1536 head pin tool from Kalypsys. Cells were then incubated for 48 hours at 37C, 95% relative humidity and 5% CO2. After 48 hours, plates were removed from the incubator and 3 uL of CellTiter-Glo (Promega) was added using an Aurora Flying Reagent Dispenser Bioraptor. Plates were incubated at room temperature for 10 minutes prior to reading the luminescence on the Viewlux (PerkinElmer). The relative luciferase units are used to calculate the percent activity using the activity of DMSO in the cells and no cells columns for normalization of no inhibition and full inhibition respectively.
In the case of `Cc1nc(N)sc1-c1ccnc(Nc2ccc(N3CCOCC3)cc2)n1`, the IC50 (viability decrease) was 5.9 µM (active).
As for `CN1CCN(CCOc2cc(OC3CCOCC3)c3c(Nc4c(Cl)ccc5c4OCO5)ncnc3c2)CC1`, the figure is 20.9 µM (active).
Turning to `CC(C)(C)C(=O)Oc1ccc2c(c1)nc(NC(=O)c1cccc([N+](=O)[O-])c1)n2CCCO`, the IC50 (viability decrease) is 18.7 µM (active).
Turning to `CN(C)Cc1ccc(-c2nc3cccc4c3n2CCNC4=O)cc1`, the IC50 (viability decrease) is 23.5 µM (active).
As for `Clc1ccc(-c2nc3sccn3c2C=NOCc2ccc(Cl)c(Cl)c2)cc1`, the entry is “inactive”; as for `OC[C@H]1O[C@@H](n2cnc3c2NC=NC[C@@H]3O)C[C@H]1O`, 20.9 µM (active); as for `COc1cccc2c1CCCC2CCCN1CCN(C2CCCCC2)CC1` (centres undefined), 16.6 µM (active).
`c1ccc2c(-c3cnn4cc(-c5ccc(N6CCNCC6)cc5)cnc34)ccnc2c1`: the IC50 (viability decrease) was 23.5 µM (active).
For `CCOc1ccc(Nc2nc(-c3c(C)nc4ccccn34)cs2)cc1`, the IC50 (viability decrease) is 0.0264 µM (active).
`COc1ncc(-c2ccc3nccc(-c4ccnnc4)c3c2)cc1NS(=O)(=O)c1ccc(F)cc1F`: the IC50 (viability decrease) is 0.118 µM (active).
As to `COc1cc2ncnc(-n3nc(-c4ccccn4)nc3N)c2cc1OC`, the IC50 (viability decrease) was 3.32 µM (active).
`CC(C)[C@H](CO)Nc1nc(Nc2ccc(C(=O)O)c(Cl)c2)c2ncn(C(C)C)c2n1`: the IC50 (viability decrease) result is “inactive”.
`O=c1cc(N2CCOCC2)oc2c(-c3cccc4c3sc3ccccc34)cccc12`: the IC50 (viability decrease) is 18.7 µM (active).
For `CO[C@@H](C(=O)N1Cc2[nH]nc(NC(=O)c3ccc(N4CCN(C)CC4)cc3)c2C1)c1ccccc1`, the IC50 (viability decrease) is 0.0935 µM (active).
As for `O=C(CCCCCCC(=O)Nc1ccccc1)NO`, the figure is 3.4 µM (active); as for `CO[C@H]1C=CC=C(C)C(=O)NC2=CC(=O)C(NCCN(C)C)=C(C[C@@H](C)C[C@H](OC)[C@@H](O)[C@@H](C)C=C(C)[C@@H]1OC(N)=O)C2=O`, 0.0059 µM (active).
On to `O=C(O)CCC1CCC(c2cc(F)ccc2F)(S(=O)(=O)c2ccc(Cl)cc2)CC1` (centres undefined), for which the IC50 (viability decrease) entry is “inactive”.
Take `CN(C)C1CCN(C(=O)c2ccc(NC(=O)Nc3nc(N4CCOCC4)nc(N4CCOCC4)n3)cc2)CC1`: the IC50 (viability decrease) was 0.0148 µM (active).
On to `CC(C)(C)COc1ccc(-n2cc(C(=O)O)cn2)cc1C#N`, for which the IC50 (viability decrease) result was “inactive”.
Consider `CC(C)(C)c1cc(C(=O)O)c(NC(=O)Nc2ccc3[nH]ncc3c2)s1`, for which the IC50 (viability decrease) result is “inactive”.
In the case of `CC(=O)N(C)C1(c2ccccc2)CCN(CCC[C@]2(c3ccc(Cl)c(Cl)c3)CCCN(C(=O)c3ccccc3)C2)CC1`, the IC50 (viability decrease) is 9.35 µM (active).
As for `CC(C)(C(=O)NCC(F)(F)C(F)(F)F)C(=O)N[C@@H]1C(=O)Nc2ccccc2-c2ccccc21`, the entry is “inactive”.
On to `CS(=O)c1ccc(-c2nc(-c3ccc(F)cc3)c(-c3ccncc3)[nH]2)cc1` (centres undefined), for which the IC50 (viability decrease) entry was “inactive”.
On to `Cc1ccc(F)c(NC(=O)Nc2ccc(-c3cccc4[nH]nc(N)c34)cc2)c1`, for which the IC50 (viability decrease) was 26.4 µM (active).
For the compound `NC(CO)(CO)CCc1ccc(Sc2cccc(OCc3ccccc3)c2)cc1Cl`, the IC50 (viability decrease) is 26.4 µM (active).
With `CC1=C(/C=C/C(C)=C/C=C/C(C)=C/C(=O)Nc2ccc(O)cc2)C(C)(C)CCC1`, the IC50 (viability decrease) was 3.32 µM (active).
As for `O=C(O)c1ccc(-c2cc3cccnc3c(-c3ccc4nonc4c3)n2)cc1`, the entry is “inactive”; as for `O=C1C(Cl)=C(NCCN2CCOCC2)C(=O)c2ncccc21`, 3.32 µM (active); as for `COc1cc(N2CCC(N3CCN(C)CC3)CC2)ccc1Nc1ncc(Cl)c(Nc2ccccc2S(=O)(=O)C(C)C)n1`, 6.62 µM (active).
